# In all, about 5,500 compounds went through this assay and about 2,000 (36%) were called active. About 18% were inconclusive and are not listed. The list shows a part of the results. Unmarked numbers belong to inactive results. No stated cut-off is given here; in the data, active means normalized growth mostly below about 0.91 (no sharp cut-off); inconclusive means no clear call, values can overlap the other calls; inactive means mostly above about 0.92.
# Test: chemical genetic growth profiling, strain panel (AID 1159580);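 further: tested at 20 µM; growth read once vehicle control cultures reached saturation at 30 °C; 1 = growth at the plate median or of vehicle wells; lower values mean less growth of the strain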
# Details: growth OD
# [1] = S. cerevisiae deletion strains, locus YDL101C, strain DUN1, active compounds read low
# [2] = S. cerevisiae deletion strains, locus YHR030C, strain SLT2, active compounds read low
smiles,measurement,setting,value
CCCOc1ccccc1/C=N\NC(=S)Nc1cccc(F)c1,normalized growth,"S. cerevisiae deletion strains, locus YAL013W, strain DEP1, active compounds read low",0.999
same,normalized growth,"S. cerevisiae deletion strains, locus YBR229C, strain ROT2, active compounds read low",1.02
same,normalized growth,"S. cerevisiae deletion strains, locus YCL061C, strain MRC1, active compounds read low",1.01
same,normalized growth,[1],1.04
same,normalized growth,"S. cerevisiae deletion strains, locus YDR150W, strain NUM1, active compounds read low",1
same,normalized growth,"S. cerevisiae deletion strains, locus YEL061C, strain CIN8, active compounds read low",1
same,normalized growth,"S. cerevisiae deletion strains, locus YGR078C, strain PAC10, active compounds read low",1
same,normalized growth,"S. cerevisiae deletion strains, locus YGR229C, strain SMI1, active compounds read low",1.01
same,normalized growth,[2],0.921
same,normalized growth,"S. cerevisiae deletion strains, locus YHR087W, strain rtc3, active compounds read low",1.03
same,normalized growth,"S. cerevisiae deletion strains, locus YJL187C, strain SWE1, active compounds read low",1
same,normalized growth,"S. cerevisiae deletion strains, locus YJR043C, strain POL32, active compounds read low",1.01
same,normalized growth,"S. cerevisiae deletion strains, locus YJR075W, strain HOC1, active compounds read low",1.08
same,normalized growth,"S. cerevisiae deletion strains, locus YLR039C, strain RIC1, active compounds read low",1.02
same,normalized growth,"S. cerevisiae deletion strains, locus YLR058C, strain SHM2 (second series), active compounds read low",1
same,normalized growth,"S. cerevisiae deletion strains, locus YLR085C, strain ARP6, active compounds read low",0.882
same,normalized growth,"S. cerevisiae deletion strains, locus YLR262C, strain YPT6, active compounds read low",1.02
same,normalized growth,"S. cerevisiae deletion strains, locus YML094W, strain GIM5, active compounds read low",1.01
same,normalized growth,"S. cerevisiae deletion strains, locus YMR219W, strain ESC1, active compounds read low",1.01
same,normalized growth,"S. cerevisiae deletion strains, locus YMR263W, strain SAP30, active compounds read low",0.966
same,normalized growth,"S. cerevisiae deletion strains, locus YMR307W, strain GAS1, active compounds read low",0.93
same,normalized growth,"S. cerevisiae deletion strains, locus YNL153C, strain GIM3, active compounds read low",1
same,normalized growth,"S. cerevisiae deletion strains, locus YNL298W, strain CLA4 (second series), active compounds read low",0.983
same,normalized growth,"S. cerevisiae deletion strains, locus YNL322C, strain KRE1, active compounds read low",1.03
same,normalized growth,"S. cerevisiae deletion strains, locus YNR030W, strain Alg12, active compounds read low",0.988
same,normalized growth,"S. cerevisiae deletion strains, locus YPL055C, strain LGE1, active compounds read low",0.945
same,normalized growth,"S. cerevisiae deletion strains, locus YPL241C, strain CIN2, active compounds read low",0.996
same,normalized growth,"S. cerevisiae deletion strains, locus YPR135W, strain CTF4, active compounds read low",0.987
same,normalized growth,"S. cerevisiae strains, strain wild type, active compounds read low",1
O=C(/C=C/c1ccc2c(c1)OCO2)Nc1ccc(Br)cc1,normalized growth,"S. cerevisiae deletion strains, locus YAR019C, strain CDC15, active compounds read low",0.962
same,normalized growth,"S. cerevisiae deletion strains, locus YBL105C, strain PKC1, active compounds read low",0.962
same,normalized growth,"S. cerevisiae deletion strains, locus YBR135W, strain CKS1, active compounds read low",0.972
same,normalized growth,"S. cerevisiae deletion strains, locus YBR136W, strain MEC1, active compounds read low",0.961
same,normalized growth,"S. cerevisiae deletion strains, locus YBR160W, strain CDC28, active compounds read low",0.967
same,normalized growth,"S. cerevisiae deletion strains, locus YDL017W, strain CDC7, active compounds read low",0.964
same,normalized growth,"S. cerevisiae deletion strains, locus YDL028C, strain MPS1, active compounds read low",0.962
same,normalized growth,[1],0.955
same,normalized growth,"S. cerevisiae deletion strains, locus YDL108W, strain KIN28, active compounds read low",0.961
same,normalized growth,"S. cerevisiae deletion strains, locus YDL132W, strain cdc53, active compounds read low",0.96
same,normalized growth,"S. cerevisiae deletion strains, locus YDL214C, strain PRR2, active compounds read low",0.922
same,normalized growth,"S. cerevisiae deletion strains, locus YDR052C, strain DBF4, active compounds read low",0.953
same,normalized growth,"S. cerevisiae deletion strains, locus YDR054C, strain cdc34, active compounds read low",0.958
same,normalized growth,"S. cerevisiae deletion strains, locus YDR226W, strain ADK1, active compounds read low",0.968
same,normalized growth,"S. cerevisiae deletion strains, locus YDR477W, strain SNF1, active compounds read low",0.962
same,normalized growth,"S. cerevisiae deletion strains, locus YER123W, strain YCK3, active compounds read low",0.9
same,normalized growth,"S. cerevisiae deletion strains, locus YER133W, strain GLC7, active compounds read low",0.976
same,normalized growth,"S. cerevisiae deletion strains, locus YFL009W, strain cdc4, active compounds read low",0.954
same,normalized growth,"S. cerevisiae deletion strains, locus YFL029C, strain CAK1, active compounds read low",0.962
same,normalized growth,"S. cerevisiae deletion strains, locus YFR003C, strain YPI1, active compounds read low",0.957
same,normalized growth,"S. cerevisiae deletion strains, locus YFR019W, strain FAB1, active compounds read low",0.987
same,normalized growth,"S. cerevisiae deletion strains, locus YFR028C, strain CDC14, active compounds read low",0.955
same,normalized growth,"S. cerevisiae deletion strains, locus YGR040W, strain KSS1, active compounds read low",0.95
same,normalized growth,"S. cerevisiae deletion strains, locus YGR052W, strain FMP48, active compounds read low",0.909
same,normalized growth,"S. cerevisiae deletion strains, locus YGR092W, strain DBF2, active compounds read low",0.767
same,normalized growth,[2],0.86
same,normalized growth,"S. cerevisiae deletion strains, locus YHR079C, strain IRE1, active compounds read low",0.872
same,normalized growth,"S. cerevisiae deletion strains, locus YHR082C, strain KSP1, active compounds read low",0.965
same,normalized growth,"S. cerevisiae deletion strains, locus YHR205W, strain SCH9, active compounds read low",0.791
same,normalized growth,"S. cerevisiae deletion strains, locus YIL147C, strain SLN1, active compounds read low",0.962
same,normalized growth,"S. cerevisiae deletion strains, locus YJL095W, strain BCK1, active compounds read low",0.77
same,normalized growth,"S. cerevisiae deletion strains, locus YJL128C, strain PBS2, active compounds read low",0.918
same,normalized growth,"S. cerevisiae deletion strains, locus YJL157C, strain FAR1, active compounds read low",0.974
same,normalized growth,"S. cerevisiae deletion strains, locus YJR016C, strain ILV3, active compounds read low",0.958
same,normalized growth,"S. cerevisiae deletion strains, locus YJR066W, strain TOR1 (second series), active compounds read low",0.972
same,normalized growth,"S. cerevisiae deletion strains, locus YJR066W, strain TOR1, active compounds read low",0.912
same,normalized growth,"S. cerevisiae deletion strains, locus YKL048C, strain ELM1, active compounds read low",0.931
same,normalized growth,"S. cerevisiae deletion strains, locus YKL067W, strain YNK1, active compounds read low",0.932
same,normalized growth,"S. cerevisiae deletion strains, locus YKL101W, strain HSL1, active compounds read low",0.933
same,normalized growth,"S. cerevisiae deletion strains, locus YKL193C, strain SDS22, active compounds read low",0.954
same,normalized growth,"S. cerevisiae deletion strains, locus YKL203C, strain TOR2, active compounds read low",1.03
same,normalized growth,"S. cerevisiae deletion strains, locus YLR113W, strain HOG1, active compounds read low",0.754 (active)
same,normalized growth,"S. cerevisiae deletion strains, locus YLR133W, strain CKI1, active compounds read low",0.96
same,normalized growth,"S. cerevisiae deletion strains, locus YLR403W, strain SFP1, active compounds read low",0.927
same,normalized growth,"S. cerevisiae deletion strains, locus YML070W, strain DAK1, active compounds read low",0.9
same,normalized growth,"S. cerevisiae deletion strains, locus YMR001C, strain CDC5, active compounds read low",0.957
same,normalized growth,"S. cerevisiae deletion strains, locus YMR205C, strain PFK2 (second series), active compounds read low",0.938
same,normalized growth,"S. cerevisiae deletion strains, locus YMR277W, strain FCP1, active compounds read low",0.959
same,normalized growth,"S. cerevisiae deletion strains, locus YNL006W, strain LST8, active compounds read low",0.974
same,normalized growth,"S. cerevisiae deletion strains, locus YNL020C, strain ARK1, active compounds read low",0.955
same,normalized growth,"S. cerevisiae deletion strains, locus YNL161W, strain CBK1, active compounds read low",0.971
same,normalized growth,"S. cerevisiae deletion strains, locus YNL183C, strain NPR1, active compounds read low",0.889
same,normalized growth,"S. cerevisiae deletion strains, locus YNL207W, strain RIO2, active compounds read low",0.953
same,normalized growth,"S. cerevisiae deletion strains, locus YNL222W, strain SSU72, active compounds read low",0.966
same,normalized growth,"S. cerevisiae deletion strains, locus YNL307C, strain MCK1 (second series), active compounds read low",0.854
same,normalized growth,"S. cerevisiae deletion strains, locus YOL078W, strain AVO1, active compounds read low",0.945
same,normalized growth,"S. cerevisiae deletion strains, locus YOL136C, strain PFK27, active compounds read low",0.889
same,normalized growth,"S. cerevisiae deletion strains, locus YOR061W, strain CKA2, active compounds read low",0.973
same,normalized growth,"S. cerevisiae deletion strains, locus YOR119C, strain RIO1, active compounds read low",1.02
same,normalized growth,"S. cerevisiae deletion strains, locus YOR231W, strain MKK1, active compounds read low",0.847
same,normalized growth,"S. cerevisiae deletion strains, locus YOR329C, strain SCD5, active compounds read low",0.963
same,normalized growth,"S. cerevisiae deletion strains, locus YPL031C, strain PHO85, active compounds read low",0.962
same,normalized growth,"S. cerevisiae deletion strains, locus YPL153C, strain RAD53, active compounds read low",0.97
same,normalized growth,"S. cerevisiae deletion strains, locus YPL204W, strain HRR25, active compounds read low",0.95
same,normalized growth,"S. cerevisiae deletion strains, locus YPL209C, strain IPL1, active compounds read low",0.963
same,normalized growth,"S. cerevisiae deletion strains, locus YPL256C, strain CLN2, active compounds read low",0.954
same,normalized growth,"S. cerevisiae deletion strains, locus YPR025C, strain CCL1, active compounds read low",0.958
same,normalized growth,"S. cerevisiae deletion strains, locus YPR106W, strain ISR1, active compounds read low",0.946
same,normalized growth,"S. cerevisiae deletion strains, locus YPR111W, strain DBF20, active compounds read low",0.925
same,normalized growth,"S. cerevisiae deletion strains, strain NNK1, active compounds read low",0.939
same,normalized growth,"S. cerevisiae deletion strains, strain TSCII, active compounds read low",0.968
